Compound activity from PubChem.
PG9 Ab binder – PG9 antibody binding by small molecule | TR-FRET gp120-PG9 antibody binding | inhibition, % at 6.7 µM | hit rate 0.43% among 360,000 | AID 624416; in the data active = inhibition above about 8.5%
Rev-erbA mod – modulates human Rev-erb alpha binding to DNA; Rev-erbα–FITC-DNA binding, fluorescence polarization, 90 min; AID 1259318; hit rate 0.79% among 370,000; activity, % at 10 µM;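 active = activity above about 14%, limit read from the data; passing the limit was not always enough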;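 also: 0% = DMSO wells with 35 nM protein and 100% = DMSO wells with 750 nM protein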
PKA-R2B activ – activates the human PKA-R2B holoenzyme complex; P22694+P31323; PKA-R2B holoenzyme dissociation, Cy5-IP20 fluorescence polarization; R2B truncated from residue 108, S112A mutant; 0% DMSO only, 100% 113 µM cGMP; activation, % at 11.4 µM; hit rate 0.079% among 340,000;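 active = activation above a cutoff set at the mean over all compounds plus 3 SD, cut at about 18% in these data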;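 also: higher means more holoenzyme dissociation and a rise in polarization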
Target sequence (P31323 whole entry, looked up, other chains not shown, the tested form may be a part): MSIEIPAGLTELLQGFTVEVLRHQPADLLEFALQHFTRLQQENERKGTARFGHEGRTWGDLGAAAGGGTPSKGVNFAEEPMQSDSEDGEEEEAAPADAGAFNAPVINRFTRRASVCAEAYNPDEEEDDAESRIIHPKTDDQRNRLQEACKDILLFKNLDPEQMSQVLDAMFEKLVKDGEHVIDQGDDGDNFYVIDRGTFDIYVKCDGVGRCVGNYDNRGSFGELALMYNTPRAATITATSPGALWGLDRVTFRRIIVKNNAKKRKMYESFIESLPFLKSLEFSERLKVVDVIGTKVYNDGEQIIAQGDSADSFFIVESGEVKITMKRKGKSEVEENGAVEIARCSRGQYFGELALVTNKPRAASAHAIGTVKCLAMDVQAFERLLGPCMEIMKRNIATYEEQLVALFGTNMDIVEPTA
PKA-R1A activ – activates the PKA-R1A holoenzyme complex; PKA-R1A dissociation, Cy5-IP20 fluorescence polarization; scaled: DMSO 0%, 113 µM cGMP 100%; activation, % at 11.4 µM; hit rate 0.083% among 340,000;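 active = percent activation above the mean of all tested compounds plus 3 SD, cut at about 19% in these data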;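 also: higher means more PKAc released from R1A so a rise in polarization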
PG9 bind confirm – confirmation of small molecules binding HIV-1 gp120 antibody PG9; shares compounds with PG9 Ab binder; TR-FRET PG9 antibody binding, biochemical; inhibition, % at 6.7 µM; hit rate 90% among 1,500; AID 651571; in the data active = inhibition above about 9%
PGV04 counter – counter-screen for PG9 binders: binding control antibody PGV04 | hit rate 95% among 1,500 | TR-FRET PGV04 antibody-gp120 binding, biochemical | inhibition, % at 6.7 µM | shares compounds with PG9 Ab binder; in the data active = inhibition above about 9.5%
PG9 bind DR – small molecules binding HIV-1 gp120 antibody PG9; IC50, µM; shares compounds with PG9 Ab binder; TR-FRET PG9 antibody-gp120 binding inhibition; 95 tested, under 10 active; in the data active = IC50 below about 10 µM
PGV04 binding DR – binds control antibody PGV04 in PG9 counter-screen; shares compounds with PG9 Ab binder; TR-FRET binding to control antibody PGV04; IC50, µM; hit rate 20% among 95; AID 651937
PG126 binding DR – counter-screen for PG9 binders: binding to control antibody PG126 | IC50, µM | TR-FRET binding to antibody PG126, counterscreen | AID 651939 | hit rate 20% among 95 | shares compounds with PG9 Ab binder
* marks the source's active call; other numbers are inactive results. This is a sample that favours compounds with a hit; in the whole collection about 1.2% have one here. Rule as the data show it, unless noted: active = IC50 below about 9 µM; inactive = the rest.

For Cc1cc(C(F)(F)F)n(-c2nc(C(=O)Nc3cccnc3)cs2)n1 the results were PG9 Ab binder 2, Rev-erbA mod 0, PKA-R2B activ 0 and PKA-R1A activ -4.
Cc1ccccc1-c1n[nH]c(=S)o1 was read as PG9 Ab binder 35*, PKA-R2B activ 2, PKA-R1A activ -4, PG9 bind confirm 35* and PGV04 counter 47*.
CCOc1ccc(C2C(C#N)=C(C)NC3=C2C(=O)c2ccccc23)cc1 (stereo not given) was read as PG9 Ab binder -4, Rev-erbA mod 2, PKA-R2B activ -5 and PKA-R1A activ 9.
Screening COc1ccc(Cl)cc1N=Cc1c(O)c2ccccc2oc1=O returned PG9 Ab binder -2, Rev-erbA mod 7, PKA-R2B activ -6 and PKA-R1A activ -9.
`COc1ccc(S[C@]2(C(=O)N3CCN(c4ncccn4)CC3)CC(=O)N(C(=O)/C=C/c3ccccc3)[C@@H]2c2ccc(OC)cc2)cc1` gave Rev-erbA mod -3.
Cc1ccc(-n2nc3c(c2NC(=O)c2ccccc2Br)CS(=O)C3)cc1 (stereo not given) was read as PG9 Ab binder 8.8*, Rev-erbA mod -2, PKA-R2B activ -8, PKA-R1A activ -5, PG9 bind confirm 8 and PGV04 counter 15*.
Screening COC(=O)c1cc(-c2cccc([N+](=O)[O-])c2)c2c(=O)n(C)c(=O)n(C)c2n1 returned PG9 Ab binder -2, Rev-erbA mod -3, PKA-R2B activ 1 and PKA-R1A activ 0.
`CC1CCCN(C(=O)CSc2cnc3ccccc3n2)C1` (stereo not given) gave PG9 Ab binder 30*, Rev-erbA mod 4, PKA-R2B activ -9, PKA-R1A activ 5, PG9 bind confirm 35* and PGV04 counter 39*.
For COc1ccc(Br)cc1-c1nc(CCl)cs1 the results were PG9 Ab binder 10*, Rev-erbA mod 6, PKA-R2B activ -2, PKA-R1A activ -10, PG9 bind confirm 16* and PGV04 counter 20*.
O=C(NCCCN1CCOCC1)c1ccc2c(c1)N(Cc1ccc(F)cc1)CCS2 was read as PG9 Ab binder -1, Rev-erbA mod -3, PKA-R2B activ -3 and PKA-R1A activ 6.
`O=C1C(=O)N(CCCn2ccnc2)C(c2cccc(Br)c2)/C1=C(\O)c1ccc2c(c1)OCCO2` (stereo not given) gave PG9 Ab binder 27*, Rev-erbA mod -4, PKA-R2B activ -5, PKA-R1A activ -6, PG9 bind confirm 45*, PGV04 counter 40*, PG9 bind DR inactive, PGV04 binding DR 5.4* and PG126 binding DR 8*.
`O=C(OCc1cc2ccccc2[nH]c1=O)c1ccc([N+](=O)[O-])cc1` gave PG9 Ab binder -3, Rev-erbA mod -12, PKA-R2B activ 0 and PKA-R1A activ -6.
For COC(=O)[C@]12C=CCN1[C@H](c1ccc(C(F)(F)F)cc1)c1c(c3ccccc3n1S(=O)(=O)c1ccc(C)cc1)C2 the results were Rev-erbA mod 1.
Screening CCn1c(SCC(=O)Nc2nc3ccccc3s2)nnc1-c1ccc(Br)cc1 returned PG9 Ab binder 21*, Rev-erbA mod -1, PKA-R2B activ -1, PKA-R1A activ -7, PG9 bind confirm 23* and PGV04 counter 35*.
`CCOc1ccc(C(=O)Nc2ccc(NC(=O)c3ccco3)c(Cl)c2)cc1Br` gave PG9 Ab binder 36*, Rev-erbA mod 11, PKA-R2B activ 10, PKA-R1A activ 5, PG9 bind confirm 32* and PGV04 counter 44*.
O=C(Nc1ccccc1)c1ccc(Br)c(S(=O)(=O)Nc2cccnc2)c1 was read as PG9 Ab binder -1, Rev-erbA mod -5, PKA-R2B activ 1 and PKA-R1A activ -7.
CN(CCO)c1cccc2c1S(=O)(=O)N(Cc1cn(Cc3ccc(F)cc3)nn1)Cc1ccccc1O2 was read as Rev-erbA mod 0.
